Results reported in PubChem BioAssay (NCATS).
Values joined by “and” are separate entries in the source; they are usually repeats but may differ in a detail not shown here. Equal values may be shown once. Results filed as inconclusive are left out. Active and inactive are the calls of the source. Unless noted, calls come from the whole dose curve; as a rule, active = well fitted curve in the direction sought with a large enough effect; inconclusive = small, poorly fitted or top-dose-only effect, or another doubt; inactive = no such curve, though single readings can be large; an effect the other way counts as inactive or inconclusive.

Legend:
[1] = test system: HIV-1 nucleocapsid protein NCp7 (binding to TG oligonucleotide); experiment: HIV Nucleocapsid (AID 346; call rule not given here;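 note: potency is the fitted concentration of half-maximal effect; potency is for inhibitors that block NC binding and lower polarization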); conditions: HIV-1 NC / fluorescein-TGTGTGTG probe, fluorescence polarization
In short: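 NCp7 100 nM + fluorescein TG4xF 10 nM; Hepes pH 7.5/250mM NaCl/1uM ZnCl2/0.004% PEG 20000; 1 hr RT; FP, 45 s exposure; oligo-only wells as negative control.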

[2] = biological target: Lysosomal acid glucosylceramidase (Homo sapiens) (UniProt P04062); experiment: Glucocerebrosidase-p2 (AID 348; in the data active = potency below about 10 µM; note: potency is the fitted concentration of half-maximal effect); conditions: purified GBA, blue fluorogenic substrate, 40 min
Lysosomal acid glucosylceramidase (Homo sapiens), sequence (P04062 whole entry, looked up): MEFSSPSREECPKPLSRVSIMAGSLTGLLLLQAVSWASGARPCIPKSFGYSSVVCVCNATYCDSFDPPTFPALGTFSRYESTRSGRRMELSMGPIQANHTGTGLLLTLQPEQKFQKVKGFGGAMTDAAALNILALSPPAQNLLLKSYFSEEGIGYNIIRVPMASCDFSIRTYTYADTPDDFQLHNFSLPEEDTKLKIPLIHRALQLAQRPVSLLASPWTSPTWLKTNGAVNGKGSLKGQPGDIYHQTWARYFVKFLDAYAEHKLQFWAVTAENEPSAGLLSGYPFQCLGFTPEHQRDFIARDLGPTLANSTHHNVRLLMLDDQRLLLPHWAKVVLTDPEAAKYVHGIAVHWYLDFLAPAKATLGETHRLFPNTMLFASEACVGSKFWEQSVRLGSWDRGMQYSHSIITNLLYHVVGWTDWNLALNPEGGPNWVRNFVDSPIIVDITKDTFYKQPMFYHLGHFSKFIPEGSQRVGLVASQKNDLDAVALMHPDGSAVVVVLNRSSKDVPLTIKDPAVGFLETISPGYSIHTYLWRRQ
In short: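 Compounds titrated from 0.6 nM upwards against 0.2 nM enzyme in pH 5.9 citric acid/KH2PO4, taurocholate, tween-20; blue fluorogenic substrate 80 uM, 40 min room temperature, stopped and read Ex 365/Em 440 for AC50.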

[3] = AP1 Signaling Pathway (AID 357; active = well fitted curve in either direction with a large enough effect, not every such curve was filed as active; note: % is set by controls: 0 for no effect and ±100 for the full control effect); conditions: ME-180 AP-1-bla reporter, EGF-induced, beta-lactamase ratio, 5 h; series mostly up to 17.2 µM
In short: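 ME-180 cells with beta-lactamase reporter under AP-1 response element, stimulated with EC50 EGF; compounds tested in titration series, 5 h at 37 °C. CCF4 substrate added 2.5 h at room temperature; 460/530 nm emission ratio gave %activity and AC50.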

[4] = biological target: Cytochrome P450 1A2 (Homo sapiens) (UniProt P05177); experiment: p450-cyp1a2 (AID 410; calls by dose curve; note: potency is the fitted concentration of half-maximal effect;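 for activity change, negative = inhibition: -100% = full effect of reference inhibitor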); conditions: recombinant CYP1A2, luciferin-ME demethylation, luminescence; series mostly up to 25.6 µM
Cytochrome P450 1A2 (Homo sapiens), sequence (P05177 whole entry, looked up): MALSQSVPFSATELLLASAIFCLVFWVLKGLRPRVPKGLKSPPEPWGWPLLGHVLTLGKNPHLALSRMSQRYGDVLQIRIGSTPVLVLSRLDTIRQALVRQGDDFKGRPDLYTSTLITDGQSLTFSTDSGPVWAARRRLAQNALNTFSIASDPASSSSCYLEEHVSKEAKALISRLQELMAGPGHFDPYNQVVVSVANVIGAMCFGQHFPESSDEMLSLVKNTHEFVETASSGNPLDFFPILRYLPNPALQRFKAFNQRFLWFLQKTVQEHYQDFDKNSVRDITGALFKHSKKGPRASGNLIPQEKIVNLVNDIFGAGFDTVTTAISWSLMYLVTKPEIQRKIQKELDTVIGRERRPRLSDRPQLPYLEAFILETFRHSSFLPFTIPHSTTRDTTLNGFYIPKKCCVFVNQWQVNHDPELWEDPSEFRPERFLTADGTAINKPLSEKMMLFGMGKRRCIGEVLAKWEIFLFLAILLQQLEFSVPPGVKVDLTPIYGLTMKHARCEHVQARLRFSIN
In short: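 20nM CYP1A2 with 100uM Luciferin-ME (at Km) in 100mM KPO4; compound preincubated 10 min, NADPH regeneration added, 60 min at room temperature. Luciferin quantified by luminescence after detection reagent; normalized to 57 uM furafylline.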

[5] = NFAT Signaling Pathway (AID 444; active = well fitted curve in either direction with a large enough effect, not every such curve was filed as active;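 note: carbachol stimulus at about its EC50 of 1 µM final; % is set by controls: 0 for no effect and ±100 for the full control effect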); conditions: Jurkat NFAT-bla M1, carbachol, beta-lactamase ratio, 5 h
In short: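 Jurkat cells with NFAT-driven β-lactamase reporter and co-expressed M1 receptor, stimulated with carbachol (final 1 uM, ~EC50), compound titration, 5 h at 37 °C. CCF4 loaded 1 h at RT; 460/530 nm ratio gave %activity and AC50.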

[6] = Stat Signaling Pathway (AID 446; active = well fitted curve in either direction with a large enough effect, not every such curve was filed as active;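 note: ME-180 cervical cancer cells given 40 pM IL-6 alongside compound; SIE-controlled beta-lactamase reporter measured as 460/530 nm FRET emission ratio; % is set by controls: 0 for no effect and ±100 for the full control effect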); conditions: ME-180 SIE beta-lactamase reporter, IL-6 stimulated, 5 h; series mostly up to 17.2 µM
In short: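 Reporter line: ME-180 cervical carcinoma, SIE-beta-lactamase. Treatment: compound with 40 pM IL-6, 5 hrs, 37 C, in low-serum OPTI-MEM with 10 mM HEPES pH 7.3. Detection: 460/530 nm fluorescence.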

[7] = biological target: Glucocorticoid receptor (Homo sapiens) (UniProt P04150); experiment: GR-EFC Redistribution (AID 451; calls by dose curve; note: potency is the fitted concentration of half-maximal effect); conditions: CHO-K1 GR-EFC translocation, beta-gal luminescence, 2 h
Glucocorticoid receptor (Homo sapiens), sequence (P04150 whole entry, looked up, the tested form may be a part): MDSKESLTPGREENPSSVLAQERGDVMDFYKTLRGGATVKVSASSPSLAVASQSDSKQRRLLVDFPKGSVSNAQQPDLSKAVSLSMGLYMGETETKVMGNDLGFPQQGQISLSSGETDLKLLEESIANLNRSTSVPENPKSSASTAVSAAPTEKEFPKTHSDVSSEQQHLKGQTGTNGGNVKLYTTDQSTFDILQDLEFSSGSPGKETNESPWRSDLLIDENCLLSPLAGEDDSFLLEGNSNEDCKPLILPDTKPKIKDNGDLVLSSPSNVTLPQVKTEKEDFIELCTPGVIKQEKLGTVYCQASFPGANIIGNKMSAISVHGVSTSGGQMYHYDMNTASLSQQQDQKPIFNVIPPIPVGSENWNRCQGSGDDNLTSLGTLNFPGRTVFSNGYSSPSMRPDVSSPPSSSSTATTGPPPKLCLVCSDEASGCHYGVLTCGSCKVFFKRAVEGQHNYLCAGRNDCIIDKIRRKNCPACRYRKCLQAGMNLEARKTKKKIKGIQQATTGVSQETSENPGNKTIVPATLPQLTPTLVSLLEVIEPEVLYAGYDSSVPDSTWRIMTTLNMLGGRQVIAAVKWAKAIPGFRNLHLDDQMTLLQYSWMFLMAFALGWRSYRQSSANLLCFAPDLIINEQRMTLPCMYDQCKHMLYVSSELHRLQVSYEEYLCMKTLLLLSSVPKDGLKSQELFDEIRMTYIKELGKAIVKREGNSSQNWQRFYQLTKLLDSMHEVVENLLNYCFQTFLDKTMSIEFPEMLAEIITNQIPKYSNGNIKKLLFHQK
In short: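 CHO-K1 cells expressing nuclear EA and GR-ED fragments of b-gal; compounds titrated up to 46 uM final, 2 h at 37 C. GR nuclear translocation read as complemented b-gal luminescence after 1 h RT detection.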

[8] = biological target: Mitogen-activated protein kinase 10 (Mus musculus) (UniProt Q61831); experiment: JNK3 AlphaScreen Assay (AID 530; active = well fitted curve in either direction with a large enough effect, not every such curve was filed as active;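 note: kinase came from lysate of stimulated human HepG2 cells; signal reports phosphorylation of biotinylated GST-cJun 1-79 at Ser73 with 10 µM ATP; % is set by controls: 0 for no effect and ±100 for the full control effect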); conditions: JNK3 lysate, c-Jun phosphorylation; series mostly up to 57.1 µM
In short: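 Pre-activated (IL-1β/TNFα) JNK3 in HepG2 lysates phosphorylates biotin-GST-cJun(1-79), 10 uM ATP; anti-phospho-cJun(Ser73) AlphaScreen read at room temperature, pH 7.6 Tris buffer. Compounds pre-incubated 15 min as titrations.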

[9] = biological target: 3',5'-cyclic-AMP phosphodiesterase 4B (Homo sapiens) (UniProt Q07343); experiment: qHTS Assay for Inhibitors of PDE-IV (AID 607; active = well fitted activation curve with a large enough effect in the main read-out, with a control signal flat, not every such curve was filed as active; note: % of control where 0% means no effect); conditions: HEK293 ACTOne CNG channel cells, membrane potential fluorescence; series mostly up to 22.9 µM
3',5'-cyclic-AMP phosphodiesterase 4B (Homo sapiens), sequence (Q07343 whole entry, looked up): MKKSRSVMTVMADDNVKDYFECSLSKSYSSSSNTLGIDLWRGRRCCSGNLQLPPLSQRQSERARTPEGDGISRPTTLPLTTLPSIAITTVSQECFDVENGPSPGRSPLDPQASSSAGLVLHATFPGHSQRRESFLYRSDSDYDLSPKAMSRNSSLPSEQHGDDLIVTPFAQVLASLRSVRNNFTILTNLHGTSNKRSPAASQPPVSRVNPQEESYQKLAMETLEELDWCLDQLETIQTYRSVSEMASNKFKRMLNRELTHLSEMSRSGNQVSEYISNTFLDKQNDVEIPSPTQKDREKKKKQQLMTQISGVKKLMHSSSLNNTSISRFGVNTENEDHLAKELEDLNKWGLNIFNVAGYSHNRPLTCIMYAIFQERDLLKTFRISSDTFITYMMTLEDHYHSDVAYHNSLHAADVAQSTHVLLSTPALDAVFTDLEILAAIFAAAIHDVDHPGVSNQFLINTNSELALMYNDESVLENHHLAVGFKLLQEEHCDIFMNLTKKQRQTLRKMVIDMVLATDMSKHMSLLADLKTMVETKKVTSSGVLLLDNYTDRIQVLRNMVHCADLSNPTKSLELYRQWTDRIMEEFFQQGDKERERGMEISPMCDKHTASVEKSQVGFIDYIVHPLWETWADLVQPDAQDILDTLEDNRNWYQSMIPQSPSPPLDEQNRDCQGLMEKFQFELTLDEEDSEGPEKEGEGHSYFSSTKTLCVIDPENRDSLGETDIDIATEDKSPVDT
In short: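 Cell-based read-out of cAMP via a modified cyclic nucleotide-gated channel and membrane potential dye (535/590 nm) in HEK293 cells expressing PDE4 endogenously. Compounds tested up to 22.9 uM final; 100 uM RO 20-1724 reference.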

[10] = biological target: Cytochrome P450 3A4 (Homo sapiens) (UniProt P08684); experiment: qHTS Assay for Activators of Cytochrome P450 3A4 (AID 885); conditions: recombinant CYP3A4, Luciferin-PPXE luminescence, 60 min; series mostly up to 57.1 µM; note: nearly all actives have a fitted effect of over 65% in size
Cytochrome P450 3A4 (Homo sapiens), sequence (P08684 whole entry, looked up): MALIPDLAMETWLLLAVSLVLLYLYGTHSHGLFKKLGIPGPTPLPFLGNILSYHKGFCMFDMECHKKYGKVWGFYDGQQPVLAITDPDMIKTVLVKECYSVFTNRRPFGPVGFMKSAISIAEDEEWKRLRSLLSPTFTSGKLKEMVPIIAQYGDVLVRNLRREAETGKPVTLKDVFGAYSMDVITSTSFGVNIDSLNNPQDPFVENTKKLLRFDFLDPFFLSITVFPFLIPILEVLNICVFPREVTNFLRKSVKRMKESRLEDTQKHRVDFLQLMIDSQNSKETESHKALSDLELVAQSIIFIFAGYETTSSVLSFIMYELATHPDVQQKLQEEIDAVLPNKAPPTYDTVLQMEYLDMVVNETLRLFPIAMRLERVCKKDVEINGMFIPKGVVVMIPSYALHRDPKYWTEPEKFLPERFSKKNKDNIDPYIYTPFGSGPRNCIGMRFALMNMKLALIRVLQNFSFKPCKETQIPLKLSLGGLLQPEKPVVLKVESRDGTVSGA
In short: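 Signal was normalized against complete inhibition by 57 uM ketoconazole. The reaction used 20nM CYP3A4 with 25uM Luciferin-PPXE, 10-min compound preincubation and a 60-min NADPH-supported step at RT.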

[11] = biological target: Cytochrome P450 2D6 (Homo sapiens) (UniProt P10635); experiment: qHTS Assay for Inhibitors and Substrates of Cytochrome P450 2D6 (AID 891); conditions: recombinant CYP2D6, luciferin-ME EGE luminescence; series mostly up to 57.1 µM; note: potency is the fitted concentration of half-maximal effect; nearly all actives have a fitted effect of over 60% in size
Cytochrome P450 2D6 (Homo sapiens), sequence (P10635 whole entry, looked up): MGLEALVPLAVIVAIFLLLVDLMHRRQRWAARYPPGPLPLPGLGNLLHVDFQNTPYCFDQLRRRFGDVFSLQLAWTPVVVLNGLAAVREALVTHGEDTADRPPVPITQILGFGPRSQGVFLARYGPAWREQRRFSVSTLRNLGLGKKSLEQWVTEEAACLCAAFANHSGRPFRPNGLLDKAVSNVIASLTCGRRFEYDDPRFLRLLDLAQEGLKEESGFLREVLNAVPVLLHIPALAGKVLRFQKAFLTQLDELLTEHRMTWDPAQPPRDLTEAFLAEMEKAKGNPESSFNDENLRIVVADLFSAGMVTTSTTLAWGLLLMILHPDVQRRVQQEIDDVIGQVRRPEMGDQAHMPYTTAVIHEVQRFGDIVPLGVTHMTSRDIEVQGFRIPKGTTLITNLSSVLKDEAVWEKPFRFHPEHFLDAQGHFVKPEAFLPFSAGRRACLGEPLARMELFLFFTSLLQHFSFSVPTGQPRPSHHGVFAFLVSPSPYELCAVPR
In short: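 Human CYP2D6 (5 nM) with 30 uM Luciferin-ME EGE (at Km) in 100 mM KPO4, compound preincubated 10 min, then NADPH regeneration system for 60 min at room temperature. Luciferin read by luminescence; normalized to 1.43 uM quinidine.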

[12] = Primary qHTS for small molecule stabilizers of the endoplasmic reticulum resident proteome: Secreted ER Calcium Modulated Protein (SERCaMP) assay (AID 1508630); conditions: SH-SY5Y GLuc-SERCaMP (Gaussia luciferase released on ER calcium loss) secretion, thapsigargin, luminescence; series mostly up to 38.4 µM; note: % is set by controls: 0 for no effect and ±100 for the full control effect
In short: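 GLuc-SERCaMP-expressing SH-SY5Y cells, pretreated 16 h with compound, are challenged with thapsigargin to empty ER calcium stores; after 4 h, coelenterazine is added directly to the medium and luminescence is imaged.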

[13] = Confirmation and Secondary Assay for Modulators of Hemoglobin Beta Chain Splicing at IVS2 705 locus (AID 930); conditions: HeLa EGFP-705 splicing reporter, GFP fluorescence, 48 h; series mostly up to 46.1 µM;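 note: HeLa cells stably expressing the EGFP-705 splicing reporter; GFP fluorescence per well restored by corrected splicing of the IVS2-705 intron in EGFP; % of control where 0% means no effect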
In short: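 Per-well GFP, captured at 1 x 8 µm resolution with 488 nm excitation, served as the read-out for HeLa EGFP-705 cells incubated 2 days with test compound versus DMSO.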

[14] = qHTS Assay for Lipid Storage Modulators (AID 1519; calls by dose curve); conditions: Drosophila S3 cells, BODIPY lipid droplet/cell ratio, laser cytometry, cells loaded with oleic acid
In short: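 Cells seeded at 5,000 per well were treated with compounds over a concentration series and loaded with oleic acid (400 uM, as added). Lipid droplet fluorescence (488 nm excitation, 500-530 nm channel) was read by laser-scanning cytometry and normalized to 20 uM Triacsin C.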

[15] = biological target: Ubiquitin carboxyl-terminal hydrolase 1 (Homo sapiens) (UniProt O94782); experiment: Inhibitors of USP1/UAF1: Pilot qHTS (AID 504865); conditions: purified USP1/UAF1, Ub-rhodamine cleavage fluorescence; series mostly up to 114 µM;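 note: rhodamine fluorescence freed from ubiquitin-rhodamine substrate followed over time; top concentration of the series differs between compounds; % is set by controls: 0 for no effect and ±100 for the full control effect; nearly all actives have a fitted effect of over 35% in size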
Ubiquitin carboxyl-terminal hydrolase 1 (Homo sapiens), sequence (O94782 whole entry, looked up): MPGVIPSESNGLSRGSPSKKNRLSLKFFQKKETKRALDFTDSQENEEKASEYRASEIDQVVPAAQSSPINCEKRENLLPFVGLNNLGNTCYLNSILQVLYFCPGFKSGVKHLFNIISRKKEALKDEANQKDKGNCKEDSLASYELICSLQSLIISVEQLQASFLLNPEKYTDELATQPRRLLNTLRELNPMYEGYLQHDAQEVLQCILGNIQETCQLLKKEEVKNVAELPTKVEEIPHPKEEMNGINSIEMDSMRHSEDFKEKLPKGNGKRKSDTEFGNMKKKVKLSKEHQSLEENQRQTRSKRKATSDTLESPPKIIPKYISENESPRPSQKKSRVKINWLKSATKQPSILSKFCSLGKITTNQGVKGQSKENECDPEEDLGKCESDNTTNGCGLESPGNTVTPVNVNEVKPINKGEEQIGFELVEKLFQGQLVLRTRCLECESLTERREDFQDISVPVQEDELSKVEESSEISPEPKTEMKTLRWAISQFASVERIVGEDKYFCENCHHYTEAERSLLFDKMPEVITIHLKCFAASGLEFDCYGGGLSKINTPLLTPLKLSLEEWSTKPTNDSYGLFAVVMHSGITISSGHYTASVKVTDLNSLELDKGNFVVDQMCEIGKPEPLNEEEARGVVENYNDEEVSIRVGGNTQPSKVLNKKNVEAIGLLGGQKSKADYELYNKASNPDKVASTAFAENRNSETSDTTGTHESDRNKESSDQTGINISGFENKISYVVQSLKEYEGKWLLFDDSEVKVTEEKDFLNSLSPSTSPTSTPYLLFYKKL
In short: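 Kinetic fluorescence assay: 1nM USP1/UAF1, 15 min compound preincubation, then 150nM Ub-Rho; 480/540 nm.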

[16] = biological target: Glucocorticoid receptor (Homo sapiens) (UniProt P04150); experiment: GR-GFP Redistribution (AID 450;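 active = compounds whose dose series gives a full or clear partial fitted curve of increased nuclear translocation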; note: potency is the fitted concentration of half-maximal effect); conditions: U2OS GR-GFP nuclear translocation, laser cytometry, 2 h
[17] = biological target: Cytochrome P450 3A4 (Homo sapiens) (UniProt P08684); experiment: qHTS Assay for Inhibitors and Substrates of Cytochrome P450 3A4 (AID 884); conditions: recombinant CYP3A4, Luciferin-PPXE luminescence; series mostly up to 57.1 µM; note: nearly all actives have a fitted effect of over 50% in size; note: potency is the fitted concentration of half-maximal effect
In short: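 20 nM human CYP3A4 with 25 uM Luciferin-PPXE (at KM) in 200 mM KPO4, preincubated 10 min with compound; NADPH regeneration started a 60 min RT reaction. Luciferin detected by luminescence, normalized to 57 uM ketoconazole as full inhibition.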

[18] = Confirmation and Secondary Assay for Modulators of Hemoglobin Beta Chain Splicing at IVS2 654 locus (AID 910); conditions: HeLa EGFP-654 splicing reporter, GFP fluorescence, 48 h; series mostly up to 46.1 µM;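 note: HeLa cells stably carrying EGFP split by mutant beta-globin IVS2-654 intron; % of control where 0% means no effect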
In short: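 HeLa cells stably expressing EGFP interrupted by β-globin IVS2-654 intron, seeded overnight in Opti-MEM/2% FCS, then treated 2 days at 37 °C. Restored splicing read as total peak GFP intensity per well by laser scanning cytometry (488 nm excitation, 500–520 nm emission); 500 nM antisense PNA as control.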

[19] = biological target: Voltage-gated inwardly rectifying potassium channel KCNH2 (Homo sapiens) (UniProt Q12809); experiment: qHTS Assay for Small Molecule Inhibitors of the Human hERG Channel Activity (AID 588834); conditions: U2OS BacMam hERG, FluxOR thallium flux fluorescence; series mostly up to 92.2 µM;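 note: top concentration of the series differs between compounds; % is set by controls: 0 for no effect and ±100 for the full control effect; lower thallium flux fluorescence means stronger hERG block; nearly all actives have a fitted effect of over 50% in size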
In short: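 Measured: FluxOR fluorescence after thallium stimulation in U2OS cells transduced with hERG by baculovirus. Compounds pre-incubated around 10 min; medium Opti-MEM with 2% FCS. AC50 from Hill equation.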

[20] = measured here: cell count channel max response
[21] = measured here: lipid channel max response

COc1ccc(NC(=O)N2CC[C@@]3(CCCN(C(=O)Oc4ccccc4)C3)C2)cc1
inactive: Potency [1] > 20 µM | Potency [2] > 11.4 µM | outcome [3] | Potency [4] | activity change, negative = inhibition ([5]; at 7.69 µM (top of the series)) 4.32% | outcome [6] | Potency [7] > 46 µM | outcome [8] | Potency [9] | Potency [10] | outcome [12]
active: Potency [11] 6.31 µM

COc1c2c(cc3c1OCO3)CC[N+](C)=C2
inactive: Potency [13] | activity change, negative = inhibition ([14]; at 57.5 µM (top of the series)) 10.8% | Potency [15] | outcome [12]
8.04%: max response [14, 20]
18.3%: max response [14, 21]

CC1=NCCc2c1[nH]c1cc(O)ccc21
active: Potency [4] 12.6 µM and 25.1 µM
2% and 2.42%: max response [14, 20]
2.85% and 18.5%: max response [14, 21]
inactive: activity change, negative = inhibition ([5]; at 17.2 µM (top of the series)) -14.7% | outcome [6] | Potency [16] > 20.6 µM and > 46 µM | Potency [7] > 20.6 µM and > 46 µM | outcome [8] | Potency [9] | Potency [17] | Potency [10] | Potency [18] | activity change, negative = inhibition ([14]; at 25.7 µM (top of the series)) 1.71% | activity change, negative = inhibition ([14]; at 57.5 µM (top of the series)) 18.3%

CN1[C@@H]2CC(OC(=O)[C@H](CO)c3ccccc3)C[C@@H]1[C@H]1O[C@H]12 (some centres undefined)
-8.42%: max response [14, 20]
inactive: activity change, negative = inhibition ([14]; at 57.5 µM (top of the series)) 4.98%
-4.12%: max response [14, 21]

CN1CCN(c2ncc3ncc(=O)n(C)c3n2)CC1
1.21%: max response [14, 21]
inactive: Potency [1] > 20 µM | Potency [2] > 11.4 µM | outcome [3] | activity change, negative = inhibition ([5]; at 7.69 µM (top of the series)) 11.5% | outcome [6] | Potency [16] > 9.22 µM | Potency [7] > 46 µM | outcome [8] | activity change, negative = inhibition ([14]; at 57.5 µM (top of the series)) 3.09% | Potency [15]
-0.0774%: max response [14, 20]
active: Potency [4] 12.6 µM

O=C(Nc1ccccc1)N1CCCC2(CCN(C(=O)Oc3ccccc3)CC2)C1
active: Potency [4] 25.1 µM
inactive: Potency [2] > 11.4 µM | outcome [3] | outcome [6] | Potency [7] > 46 µM | Potency [9] | Potency [10] | outcome [12]

C=C(C)C1Cc2c(ccc3c(=O)c4c(oc23)COc2cc(OC)c(OC)cc2-4)O1 (centres undefined)
inactive: Potency [17] | Potency [13] | Potency [15] | outcome [12]

O=C(Oc1ccccc1)N1CCC[C@@]2(CCN(C(c3ccccc3)c3ccccc3)C2)C1
inactive: Potency [2] > 11.4 µM | outcome [3] | activity change, negative = inhibition ([5]; at 7.69 µM (top of the series)) -12.9% | outcome [6] | Potency [7] > 46 µM | outcome [8] | Potency [9] | Potency [10] | outcome [12]
active: Potency [4] 25.1 µM | Potency [11] 5.01 µM

CC(=O)OC1CC2C(C)(C)C(=O)C=C[C@]2(C)C2CC[C@]3(C)C(=CC(=O)OC3c3ccoc3)[C@]12C (some centres undefined)
5.48%: max response [14, 20]
inactive: Potency [10] | Potency [18] | Potency [13] | activity change, negative = inhibition ([14]; at 57.5 µM (top of the series)) -3.77%
6.78%: max response [14, 21]
active: Potency [17] 15.8 µM

O=C(OC1CCN(CCCl)CC1)C(c1ccccc1)c1ccccc1
-17.2%: max response [14, 20]
active: Potency [4] 12.6 µM
inactive: outcome [3] | outcome [6] | Potency [16] > 46 µM | Potency [7] > 46 µM | outcome [8] | Potency [10] | activity change, negative = inhibition ([14]; at 57.5 µM (top of the series)) 0.755% | Potency [19]
-14.8%: max response [14, 21]
